Assay results as given in the OligoGym collection.

Target: MIP
Experiment: pooled miR-30 sensor sort-seq; sequence = guide strand
Conditions: shRNA
Further: reference of the scale not given here.

Sequence	sensor-assay potency score (higher = more potent)
TTGAGTGCTAGGTTTCCTCGGA	-0.0163
TCAGAAATACTCTTGAGCCGGG	0.442
TCGTATGTGGCAAAGATGCAGA	-0.993
TAGGTTTCCTCGGACAGCAGGT	-0.243
TTCAGTTCAACAGGTTCCCCTG	-0.987
TAACGCTATACAGCACAGCGGC	-1.18
TTGTCCATTGGAGACATCGGGT	-0.903
TGAGGACAGACAGTCTCTCAGA	-1.25
TTCCTCGGACAGCAGGTGGGGT	-1.18
TGAGTGCTAGGTTTCCTCGGAC	-0.712
TCTCTCAGAAATACTCTTGAGC	-0.614
TGTCCATTGGAGACATCGGGTT	-1.24

Target: MIS12
Experiment: as above
Conditions: shRNA

Sequence	sensor-assay potency score (higher = more potent)
TAGATCCGAAGCATGCACGTTT	0.233
TCTCCTTACATTTATCTTCAGG	-1.19
TTTTTTGCTCTTCTAATTCTGC	-0.78
TTTATCTTCAGGAAGCAAGATG	-0.586
